The term inhibition denotes the relative decrease from the control value, in per cent.

Unmarked numbers belong to inactive results. For some of these results: Results with a measured potency or affinity are listed apart. The source made the active and inactive calls. Unless noted, no rule for the calls is given here.

This note sets out measurements from PubChem BioAssay.

Experiment [1] is described as follows: antimalarial activity against Dd2 strain (AID 2302;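 active = growth inhibition above 50% at the single 2 µM test dose, taken to imply half-maximal potency below 2 µM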;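 also: 0% = DMSO untreated growth and 100% = chloroquine plus artemisinin killed control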). Conditions: P. falciparum Dd2 in RBCs, LDH growth readout, 72 h; at 2 µM; hits give high values.
The nature of experiment [2]: human hepatoma cell viability loss – ATP luminescence, cytotoxicity control for P. falciparum antimalarial project, primary screen (AID 2303;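 active = inhibition above 50%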;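 also: 0% = DMSO wells and 100% = digitonin-killed cells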). Conditions: HepG2 viability, 24-48 h, at 10 µM, hits give high values.
The target of experiment [3] is L-lactate dehydrogenase (Plasmodium falciparum (isolate CDC / Honduras)) (UniProt Q27743). Put plainly: PfLDH activity inhibition – cell lysate, 3D7 strain, counter-screen for P. falciparum growth inhibition project (AID 2304).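 Also: 0% = vehicle and 100% = reference inhibitor.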 Conditions: P. falciparum 3D7 crude extract, LDH APAD/NBT absorbance; at 2 µM; hits give high values. A general note: A counterscreen serves to expose hits that act by an unwanted route or on another target.

Experiment [4] is described as follows: inhibition of 3D7 malaria parasite growth – strain 3D7 (AID 2306).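 Also: 0% = DMSO wells and 100% = chloroquine plus artemisinin control wells.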 Conditions: P. falciparum 3D7 erythrocytic growth, LDH absorbance, 72 h; at 2 µM; hits give high values.
Experiment [5] addresses Calcium-dependent protein kinase 1 (Plasmodium falciparum (isolate 3D7)) (UniProt P62344). Put plainly: PfCDPK1 kinase inhibitors, biochemical, TCAMS library (AID 1159585; cut-off not given, nearly all actives have IC50 up to about 0.98 µM;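 also: inhibitors leave more ATP so luminescence rises with inhibition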). Conditions: recombinant PfCDPK1, Kinase-Glo ATP depletion luminescence. Background: Kinase-Glo reads ATP consumption through a luciferase reaction.
For experiment [6], the target named is Plasmodium falciparum protein kinase 6 (PK6, PF3D7_1337100) (UniProt Q8IDW1). Nature of the experiment: PfPK6 kinase inhibitors, biochemical, TCAMS library (AID 1159586). Conditions: recombinant PfPK6, Kinase-Glo ATP depletion luminescence.
The target in experiment [7] is Protein kinase 7 (PK7), Plasmodium falciparum 3D7 (PF3D7_0213400) (UniProt Q7YTF7). Put plainly: inhibition of Plasmodium PK7 catalytic activity – biochemical, TCAMS antimalarial set, Kinase-Glo luminescence (AID 1159587). Conditions: recombinant PfPK7, Kinase-Glo ATP depletion luminescence.
Experiment [8] concerns the target Calcium-dependent protein kinase 4 (Plasmodium falciparum (isolate 3D7)) (UniProt Q8IBS5). Nature of the experiment: PfCDPK4 kinase inhibitors, biochemical, TCAMS library (AID 1159588; cut-off not given, nearly all actives have IC50 up to about 0.91 µM). Conditions: recombinant PfCDPK4, Kinase-Glo ATP depletion luminescence.

Protein kinase 7 (PK7), Plasmodium falciparum 3D7 (PF3D7_0213400), sequence (Q7YTF7 1-343): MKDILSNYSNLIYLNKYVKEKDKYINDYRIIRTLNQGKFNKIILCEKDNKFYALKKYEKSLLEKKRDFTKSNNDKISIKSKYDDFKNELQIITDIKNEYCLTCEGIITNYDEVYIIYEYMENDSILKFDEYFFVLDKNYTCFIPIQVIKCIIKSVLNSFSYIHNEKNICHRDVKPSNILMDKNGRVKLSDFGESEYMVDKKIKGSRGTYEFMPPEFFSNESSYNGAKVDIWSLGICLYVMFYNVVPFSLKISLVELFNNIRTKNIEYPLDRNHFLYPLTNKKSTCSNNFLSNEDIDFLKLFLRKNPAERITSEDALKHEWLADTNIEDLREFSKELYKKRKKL
Plasmodium falciparum protein kinase 6 (PK6, PF3D7_1337100), sequence (Q8IDW1 1-305): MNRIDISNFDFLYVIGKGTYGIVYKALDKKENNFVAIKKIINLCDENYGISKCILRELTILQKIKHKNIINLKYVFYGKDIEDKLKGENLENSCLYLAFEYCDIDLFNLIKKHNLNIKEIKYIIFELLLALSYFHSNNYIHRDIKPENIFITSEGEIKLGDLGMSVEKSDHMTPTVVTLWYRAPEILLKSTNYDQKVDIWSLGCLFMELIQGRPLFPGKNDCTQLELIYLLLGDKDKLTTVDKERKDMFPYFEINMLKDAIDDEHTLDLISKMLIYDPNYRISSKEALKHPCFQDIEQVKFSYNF
L-lactate dehydrogenase (Plasmodium falciparum (isolate CDC / Honduras)), sequence (Q27743 whole entry, looked up): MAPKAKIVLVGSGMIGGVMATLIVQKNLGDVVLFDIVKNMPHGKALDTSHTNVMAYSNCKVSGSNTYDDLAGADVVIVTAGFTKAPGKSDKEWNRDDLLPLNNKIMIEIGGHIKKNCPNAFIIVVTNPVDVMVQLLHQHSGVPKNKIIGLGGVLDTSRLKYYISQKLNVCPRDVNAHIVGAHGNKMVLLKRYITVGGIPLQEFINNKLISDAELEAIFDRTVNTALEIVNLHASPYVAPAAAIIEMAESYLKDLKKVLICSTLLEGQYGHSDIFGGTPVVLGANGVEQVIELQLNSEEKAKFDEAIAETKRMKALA
Calcium-dependent protein kinase 4 (Plasmodium falciparum (isolate 3D7)), sequence (Q8IBS5 whole entry, looked up): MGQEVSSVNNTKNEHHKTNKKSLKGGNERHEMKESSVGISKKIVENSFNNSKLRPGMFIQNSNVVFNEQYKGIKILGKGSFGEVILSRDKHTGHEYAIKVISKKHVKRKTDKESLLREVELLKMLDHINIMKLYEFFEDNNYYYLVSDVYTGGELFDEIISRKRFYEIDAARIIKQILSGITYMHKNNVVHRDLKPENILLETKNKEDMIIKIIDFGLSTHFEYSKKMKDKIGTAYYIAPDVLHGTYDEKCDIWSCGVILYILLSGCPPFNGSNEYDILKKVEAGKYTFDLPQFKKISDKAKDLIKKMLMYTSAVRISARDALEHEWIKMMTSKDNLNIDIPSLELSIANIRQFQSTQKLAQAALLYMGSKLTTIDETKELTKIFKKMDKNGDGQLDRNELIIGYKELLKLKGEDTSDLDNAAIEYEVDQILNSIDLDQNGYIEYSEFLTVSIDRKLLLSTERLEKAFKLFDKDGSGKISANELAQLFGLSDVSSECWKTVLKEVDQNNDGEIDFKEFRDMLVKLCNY
Calcium-dependent protein kinase 1 (Plasmodium falciparum (isolate 3D7)), sequence (P62344 whole entry, looked up): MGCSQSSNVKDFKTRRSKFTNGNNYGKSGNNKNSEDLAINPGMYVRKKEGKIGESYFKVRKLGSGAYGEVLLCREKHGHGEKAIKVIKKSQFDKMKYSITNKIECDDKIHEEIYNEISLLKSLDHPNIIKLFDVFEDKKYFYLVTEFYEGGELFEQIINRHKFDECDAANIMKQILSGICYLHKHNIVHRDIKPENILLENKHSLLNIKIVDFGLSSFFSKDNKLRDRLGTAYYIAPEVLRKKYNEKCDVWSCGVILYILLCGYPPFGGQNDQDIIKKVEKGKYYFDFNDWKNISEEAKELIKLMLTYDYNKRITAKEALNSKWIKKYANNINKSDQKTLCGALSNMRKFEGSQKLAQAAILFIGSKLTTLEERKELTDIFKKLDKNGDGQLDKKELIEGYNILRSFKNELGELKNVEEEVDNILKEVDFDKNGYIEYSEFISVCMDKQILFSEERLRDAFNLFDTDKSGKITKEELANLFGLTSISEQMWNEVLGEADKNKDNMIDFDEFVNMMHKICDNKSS

Regarding `Cc1c[nH]c2ccc(/C=C/C(=O)NC3CCC(CCN4CCc5ccc(C#N)cc5CC4)CC3)cc12` (stereo not given), the growth inhibition in experiment [1] is 91% (active); in experiment [4], 101% (active). Further, the figures for the inhibition in experiment [2] and in experiment [3] were 9% and 0%, respectively. In addition, the outcome in experiment [5], in experiment [6], in experiment [7] and in experiment [8] was inactive.
For `COC(=O)c1cccc(CNCc2cccc(-c3ccc(-c4nc5ccccc5[nH]4)s3)c2)c1`, the growth inhibition in experiment [1] is 59% (active); in experiment [4], 93% (active). Also, the inhibition in experiment [2] was -2%; in experiment [3] it was -6%. Moreover, the outcome in experiment [5], in experiment [6], in experiment [7] and in experiment [8] was inactive.
As for `O=c1cc(NCCCNC(CNCCc2ccccc2)c2cc(Br)cc(Br)c2)[nH]c2ccccc12` (stereo not given), the growth inhibition in experiment [1] was 53% (active); in experiment [4], 93% (active). Besides, the results for the inhibition in experiment [2] and in experiment [3] were -2% and 1%, respectively. Besides, the outcome in experiment [5], in experiment [6], in experiment [7] and in experiment [8] was inactive.
For the compound `CCN(CC)C(=S)N=Nc1c(O)[nH]c2c(C)cccc12`, the values for the growth inhibition in experiment [1] and in experiment [4] were 69% (active) and 94% (active), respectively. Moreover, the inhibition was 28% in experiment [2] and 3% in experiment [3]. The outcome in experiment [5], in experiment [6], in experiment [7] and in experiment [8] was inactive.
Regarding `O[C@@H](c1ccccc1)[C@@H]1CN(CCC2C[C@@H]3CC[C@H]2C3)CC[C@@]1(O)c1ccccc1` (stereo not given in full), the growth inhibition in experiment [1] is 99% (active); in experiment [4], 97% (active). Besides, the inhibition was -1% in experiment [2] and -2% in experiment [3]. In addition, the outcome in experiment [5], in experiment [6], in experiment [7] and in experiment [8] was inactive.
Take `O=C(c1ccc(-c2ccccn2)s1)N1CCc2cc3nccc(N4CCN5CCC[C@H]5C4)c3cc21`: the growth inhibition in experiment [1] is 49%; in experiment [4] it was 96% (active). Further, the inhibition was -15% in experiment [2] and -4% in experiment [3]. Moreover, the result in experiment [5], in experiment [6], in experiment [7] and in experiment [8] was inactive.
Take `COc1cc(F)c2ncc(F)c([C@@H](O)CN3CCC(NCc4cc5c(cn4)OCCO5)CC3)c2c1`: the growth inhibition in experiment [1] was 88% (active); in experiment [4], 101% (active). The inhibition was 1% in experiment [2] and -1% in experiment [3]. For the same compound, the outcome in experiment [5], in experiment [6], in experiment [7] and in experiment [8] was inactive.
Consider `Cn1ccc(C(=O)Nc2ccc3c(c2)CN(Cc2ccc(N4CCCC4)o2)CCC3)n1`, for which the growth inhibition in experiment [1] was 72% (active); in experiment [4], 80% (active). The figures for the inhibition in experiment [2] and in experiment [3] were 19% and 4%, respectively. In addition, the result in experiment [5], in experiment [6], in experiment [7] and in experiment [8] was inactive.
For the compound `CCN(CC)CCNc1nc(C=Cc2ccc(Cl)cc2)nc2cc3ccccc3cc12`, the figures for the growth inhibition in experiment [1] and in experiment [4] were 99% (active) and 100% (active), respectively. Besides, the inhibition in experiment [2] was 83% (active); in experiment [3] it was -3%. In addition, the outcome in experiment [5], in experiment [6], in experiment [7] and in experiment [8] was inactive.
In the case of `CCN(CC)CCOC(=O)c1ccc(NC(=O)c2cn(-c3ccccc3)nc2-c2cccs2)cc1`, the results for the growth inhibition in experiment [1] and in experiment [4] were 59% (active) and 100% (active), respectively. In addition, the inhibition in experiment [2] was 25%; in experiment [3] it was 3%. The result in experiment [5], in experiment [6], in experiment [7] and in experiment [8] was inactive.
Take `COc1cccc(-c2cnc(-c3ccncc3)nc2C2CCN(Cc3ccc(NC(C)=O)cc3)CC2)c1`: the growth inhibition in experiment [1] is -3%; in experiment [4], 89% (active). For the same compound, the inhibition in experiment [2] was 17%; in experiment [3], 0%. The outcome in experiment [5], in experiment [6], in experiment [7] and in experiment [8] was inactive.
`O=S1(=O)NC2(CCN(CCc3ccc(Cl)cc3)CC2)Nc2cc(F)cc(F)c21`: the growth inhibition is 5% in experiment [1] and 86% (active) in experiment [4]. For the same compound, the inhibition in experiment [2] is 7%; in experiment [3], -1%. Besides, the result in experiment [5], in experiment [6], in experiment [7] and in experiment [8] was inactive.
In the case of `CCCCCCN1CCN(Cc2cccc(NC(=O)c3cc4ccccc4s3)c2)CC1`, the growth inhibition is 68% (active) in experiment [1] and 93% (active) in experiment [4]. The inhibition in experiment [2] is 20%; in experiment [3], -1%. For the same compound, the result in experiment [5], in experiment [6], in experiment [7] and in experiment [8] was inactive.
In the case of `Cn1nc(-c2ccc(NC(=O)Nc3cc(C(F)(F)F)ccc3F)c(F)c2)c2cnc(NCCCn3ccnc3)nc21`, the growth inhibition is 97% (active) in experiment [1] and 100% (active) in experiment [4]. In addition, the inhibition was 45% in experiment [2] and 0% in experiment [3]. The outcome in experiment [5], in experiment [6], in experiment [7] and in experiment [8] was inactive.
Consider `O=C(Cn1c(CCc2cccc(F)c2F)cc(=O)c2cccnc21)N(CCCn1ccnc1)Cc1ccc(-c2ccc(C(F)(F)F)cc2)cc1`, for which the growth inhibition in experiment [1] was 47%; in experiment [4], 96% (active). Also, the inhibition in experiment [2] is 38%; in experiment [3], -3%. The result in experiment [5], in experiment [6], in experiment [7] and in experiment [8] was inactive.
For the compound `CC(Cc1ccc(OCCN2CCN(c3ccc(Cl)cc3)CC2)cc1)NCC(O)c1cccc(C(F)(F)F)c1` (stereo not given), the growth inhibition in experiment [1] is 96% (active); in experiment [4], 99% (active). Besides, the inhibition is 97% (active) in experiment [2] and 1% in experiment [3]. Also, the outcome in experiment [5], in experiment [6], in experiment [7] and in experiment [8] was inactive.
In the case of `Cc1cccc2[nH]c(-c3cccc(-c4ccc(NC(=O)Nc5cccc(C#N)c5)cc4)c3)nc12`, the growth inhibition in experiment [1] is 91% (active); in experiment [4], 101% (active). In addition, the inhibition in experiment [2] is 50% (active); in experiment [3] it was 6%. The result in experiment [5], in experiment [6], in experiment [7] and in experiment [8] was inactive.
Turning to `O=C(Nc1ccc(Br)cc1)c1cc(Br)ccc1NS(=O)(=O)c1cc(C(F)(F)F)cc(C(F)(F)F)c1`, the growth inhibition was 67% (active) in experiment [1] and 85% (active) in experiment [4]. Besides, the inhibition was 68% (active) in experiment [2] and -7% in experiment [3]. For the same compound, the result in experiment [5], in experiment [6], in experiment [7] and in experiment [8] was inactive.
In the case of `Cc1nc(-c2ccc3c(c2)CCN(CCC2CCC(NC(=O)c4cc5cccc(Cl)c5[nH]4)CC2)CC3)no1` (stereo not given), the growth inhibition in experiment [1] is 46%; in experiment [4], 100% (active). Besides, the inhibition in experiment [2] is 36%; in experiment [3], 2%. The result in experiment [5], in experiment [6], in experiment [7] and in experiment [8] was inactive.
Consider `COc1ccc(Nc2ccnc3cc(Cl)ccc23)cc1OC`, for which the figures for the growth inhibition in experiment [1] and in experiment [4] were 91% (active) and 104% (active), respectively. In addition, the inhibition in experiment [2] is 36%; in experiment [3] it was 3%. Moreover, the result in experiment [5], in experiment [6], in experiment [7] and in experiment [8] was inactive.
